# Screening results (PubChem)
# Shown are actives, neighbours in structure and some others; about 6% of the full set was active somewhere.
# Tau fluor cs – counter-screen for tau fibril formation inhibitors; tau K18 P301L Alexa594 fluorescence, heparin fibrillization; Potency, µM (doses to about 57.7 µM), inactives show at the top dose activity change, negative = decrease; hit rate 0.93% among 280,000; AID 1463; note: nearly all actives have a fitted effect of over 55% in size
#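 Human K18 P301L tau (15 uM unlabeled plus 0.24 uM Alexa 594-labeled, final) in 100 mM sodium acetate pH 7 was mixed with compound and 20 uM heparin and incubated 6 hr at 37 C.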
# Tau ThT inhib – inhibitors of human tau fibril formation, thioflavin T binding | hit rate 2.1% among 270,000 | P10636 | Potency, µM (doses to about 57.4 µM), without a hit: at the top dose activity, negative = inhibition, hits mostly inhibitors | AID 1460 | recombinant tau K18 P301L, heparin-induced fibrillization, ThT fluorescence; note: nearly all actives have a fitted effect of over 55% in size
# Target sequence (P10636 561-689 P618L limits assumed): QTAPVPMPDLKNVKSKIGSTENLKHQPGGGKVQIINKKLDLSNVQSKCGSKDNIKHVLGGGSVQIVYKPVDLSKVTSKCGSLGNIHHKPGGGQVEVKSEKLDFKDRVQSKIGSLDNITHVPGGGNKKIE
#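 Using a mix of unlabeled (15 uM) and Alexa 594-labeled (0.24 uM) tau K18 P301L, heparin-triggered fibrillization over 6 hr at 37 C was scored by ThT fluorescence.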
# VDR inhibitor – inhibitors of human vitamin D receptor | P11473 | VDR-SRC2-3 peptide fluorescence polarization, 2 h | Potency, µM, for inactives: max response, negative = inhibition, most hits filed as inhibitors | hit rate 0.93% among 400,000 | AID 504847
# Target sequence (P11473 whole entry, looked up): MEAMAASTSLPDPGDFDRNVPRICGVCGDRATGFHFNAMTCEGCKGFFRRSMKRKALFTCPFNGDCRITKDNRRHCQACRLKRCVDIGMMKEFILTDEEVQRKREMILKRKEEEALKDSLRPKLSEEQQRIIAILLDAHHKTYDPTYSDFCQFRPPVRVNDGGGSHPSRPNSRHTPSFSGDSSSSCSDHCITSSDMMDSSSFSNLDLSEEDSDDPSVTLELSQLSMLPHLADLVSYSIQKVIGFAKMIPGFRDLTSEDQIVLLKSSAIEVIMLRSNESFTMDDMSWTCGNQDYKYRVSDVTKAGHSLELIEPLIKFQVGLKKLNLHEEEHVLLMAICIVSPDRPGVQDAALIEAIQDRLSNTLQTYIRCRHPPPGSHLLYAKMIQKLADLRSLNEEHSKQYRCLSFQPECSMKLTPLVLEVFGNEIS
#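 Reagent solutions, kept cold and dark, are dispensed first; compounds are then pinned in at 23 nl, plates briefly spun, and incubated 2 h at ambient temperature. Inhibition of VDR–SRC2-3 peptide binding is read by fluorescence polarization.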
# Sfp inh – Sfp phosphopantetheinyl transferase inhibition | Biochemical Sfp PPTase activity, qHTS | hit rate 3.5% among 310,000 | Potency, µM, without a hit: largest response in the series, negative = inhibition, usual class: inhibitors | AID 1490 | Q9F4F7;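 note: the enzyme is Sfp with the accession as filed and its product quenches rhodamine fluorescence; 0% = enzyme reaction without inhibitor and -100% = no enzyme wells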
#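 With Hepes-Na pH 7.6 buffer containing 10 mM MgCl2, Sfp (15 nM) modified BHQ-2-YbbR (12.5 uM) using rhodamine-CoA (5 uM). Two reads 30 minutes apart at 525/598 nm yielded each well's rate.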
# Tau FP inhib – blocks human tau fibril formation measured by polarization; P10636; K18 P301L tau heparin fibrillization, Alexa594 FP, 6 h; Potency, µM (titrated, usually from 57.7 µM), without a hit: at the highest dose activity, negative = inhibition, usual class: inhibitors; hit rate 0.39% among 280,000; AID 1468; note: nearly all actives have a fitted effect of over 55% in size
#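 Quantitative HTS format: compounds meet 15 uM recombinant K18 P301L tau and Alexa 594-tau tracer in 100 mM sodium acetate pH 7; 20 uM heparin triggers fibrillization at 37 C over 6 hr; FP gives the signal.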
# PLK1 PBD block – blocks phosphopeptide binding to human PLK1 polo-box domain. P53350. Plk1 PBD binding of FITC phosphopeptide, fluorescence polarization. Potency, µM, for the others: max response, negative = inhibition, usual class: inhibitors. hit rate 2.8% among 360,000; note: series mostly up to about 57 µM; nearly all actives have a fitted effect of over 65% in size
# The depositor's hits bear a star; ? = inconclusive; · = no result given; [ ] = dose if it differs, or a comment. Calls come from the whole dose curve; as a rule, active = well fitted curve in the direction sought with a large enough effect; inconclusive = small, poorly fitted or top-dose-only effect, or another doubt; inactive = no such curve, though single readings can be large; an effect the other way counts as inactive or inconclusive. Unless noted, % is set by controls: 0 for no effect and ±100 for the full control effect; potency is the fitted concentration of half-maximal effect.
SMILES,Tau fluor cs,Tau ThT inhib,VDR inhibitor,Sfp inh,Tau FP inhib,PLK1 PBD block
O=C(O)C(=O)/C(=C\c1ccc([N+](=O)[O-])cc1)c1ccc2ccccc2n1,-24%,16µM*,7%,45µM*,2%,-20%
O=C(CS(=O)(=O)Cc1ccccc1)N1CCN(c2cccc(C(F)(F)F)c2)CC1,-8%,-8%,-14%,7%,7%,30µM*
O=C(CSc1nc2c(c(=O)[nH]1)CN(Cc1ccc3c(c1)OCO3)CC2)Nc1ccc(F)c(F)c1,-27%,?,5%,·,-1%,·
Cc1ccc(F)c(NC(=O)Nc2ccc3snnc3c2)c1,?,3%,5%,·,?,·
S=C(Nc1cccc2ccccc12)Nc1cccc2ccccc12,·,·,-26%,·,·,-24%
CCCCOc1ccccc1NC(=O)CC1Sc2ccccc2NC1=O (stereo not given),-4%,13%,-17%,·,-10%,·
O=c1c(-c2ccco2)nc2ccccc2n1C(CCc1ccccc1)c1nc2ccccc2[nH]1 (stereo not given),·,·,·,·,·,3µM*
COc1ccc(NC(=O)CSc2nnc(N)s2)cc1,-4%,1%,-8%,16%,2%,-3%
COc1cc(/C=C/CNC[C@H]2O[C@@H](n3cnc4c(N)ncnc43)[C@H](O)[C@@H]2O)ccc1O,·,·,·,·,·,-8%
Nn1c(Cc2ccc(F)cc2)n[nH]c1=S,2%,2%,4%,-29%,1%,19µM*
CCn1cc(C(=O)Nc2cccc(Cl)c2)c2cc(OC)c(OC)cc2c1=O,?,?,10%,·,0%,·
Cc1cccn2c(=O)c3cc(C(=O)NC4CCCC4)c(=N)n(Cc4ccc(F)cc4)c3nc12,·,·,-11%,?,·,4%
CCC(=O)Nc1ccccc1-c1nc2ccccc2n(CC(=O)c2ccc(Br)cc2)c1=O,-5%,-7%,0%,·,-2%,·
CC(=O)Nc1ccc(S(=O)(=O)NCCc2csc3nc(-c4ccc(Cl)cc4)nn23)cc1,-21%,2%,5%,·,?,·
COc1ccc(OC)c(CN2C(=O)c3ccccc3C2c2nnnn2C(C)C)c1 (stereo not given),·,·,·,·,·,-12%
CC(C)C[C@H](NC(=O)OC(C)(C)C)C(=O)N[C@@H](CO)[C@H](O)[C@@H]1C[C@@H]1C(=O)N(C)C,·,·,1%,5%,·,-7%
O=[N+]([O-])c1ccc(-[n+]2ccc3ccccc3c2)c([N+](=O)[O-])c1,·,·,79µM*,·,·,24µM*
C/C(=N\Nc1ccc(S(N)(=O)=O)cc1[N+](=O)[O-])c1ccc2c(c1)OCO2,?,3.5µM*,-2%,9%,-1%,-13%
COc1ccc(CNC(=O)CCS(=O)(=O)c2cc(Br)cc3c2N(C(C)=O)C(C)C3)cc1 (stereo not given),-11%,-10%,-14%,·,-7%,·
Cc1ccc(-c2cc(-c3ccccc3)c(C#N)c(N)n2)o1,-12%,?,?,7.9µM*,5%,21µM*
CCCN1C(=O)/C(=C\c2nc3ccccc3c(=O)[nH]2)c2ccccc21,-20%,22µM*,-21%,?,1%,-7%
C=CCc1cccc2cc(C(=O)Nc3ccc(F)cc3)c(=O)oc12,-12%,-10%,-5%,11%,-2%,-12%
CCOCCCNS(=O)(=O)c1ccc2c(c1)OCCO2,16µM*[quencher],16µM*,-1%,17%,-5%,?
O=C(/C=C/c1ccc(F)cc1)NC(=S)N1CCCCC1c1cccnc1 (stereo not given),-20%,?,14%,50µM*,-1%,?
Cc1cc(C)cc(S(=O)(=O)c2cnc3ccccc3n2)c1,-6%,-15%,40µM*,-18%,?,3.8µM*
SMILES,Tau fluor cs,Tau ThT inhib,VDR inhibitor,Sfp inh,Tau FP inhib,PLK1 PBD block
Cc1nc2ccc(NC(=O)CCS(=O)(=O)c3ccc(Cl)cc3)cc2s1,-13%,?,?,-8%,0%,17µM*
CC(=O)N1N=C2/C(=C/c3ccccc3)CCCC2C1c1ccccc1 (stereo not given),6%[2.34 µM],-3%,71µM*,-19%,7%[2.34 µM],27µM*
CCC(=O)N1N=C(c2ccc(C)o2)CC1c1ccc(Br)cc1 (stereo not given),-8%,-9%,-16%,50µM*,?,-26%
O=C(O)CN=CC1=C(O)CC(c2ccccc2)CC1=O (stereo not given),·,·,7%,23%,·,-2%
O=[N+]([O-])c1cccc(-c2ccc(C(=S)N3CCN(c4ccccc4)CC3)o2)c1,?,20µM*,?,13µM*,?,12µM*
COCCn1c(C)cc(C(=O)COc2cccnc2[N+](=O)[O-])c1C,-5%,-8%,2%,-71%,-4%,-3%
Nc1nnc2cc(F)ccc2n1,·,·,·,·,·,-2%
O=C(Nc1nnc(S(=O)(=O)N2CCCCC2)s1)c1ccc(F)cc1,?,4.5µM*,7%,·,17%,·
Cc1cc(C(=O)OCC(=O)Nc2ccccc2Br)c(C)o1,·,·,-26%,·,·,-5%
CCS(=O)(=O)N1CCN(Cc2ccc([N+](=O)[O-])cc2)CC1,-5%,2%,8%,79µM*,9%,2%
CCCCOc1ccccc1NC(=O)c1ccc(=O)[nH]c1,4%,-10%,-21%,14%,9%,30µM*
COC(=O)CSc1cnc2ccccc2n1,0%,-4%,4%,12%,6%,-7%
CC(=O)N1CCc2cc(S(=O)(=O)NCCC(=O)Nc3cc(C)cc(C)c3)ccc21,-3%,-2%,-6%,8%,4%,-11%
Cc1cccc(N2CCN(S(=O)(=O)c3ccc4c(c3)NC(=O)CS4)CC2)c1C,·,·,-14%,-2%,·,27µM*
COCCn1c(SCC(=O)Nc2cccc(S(N)(=O)=O)c2)nc2cc(Cl)ccc2c1=O,-14%,-2%,?,0%,7%,7.5µM*
NS(=O)(=O)c1ccc(N=Nc2c(-c3ccccc3)[nH]n(-c3nc(-c4ccccc4)cs3)c2=O)cc1,8.9µM*[quencher],1.8µM*,-3%,12%,?,-15%
COc1ccc([C@@H]2CC=C(C(=O)O)[C@H](c3ccccc3F)N2S(=O)(=O)c2ccccc2C)cc1,·,·,2%,·,·,2%
O=C1C(Cl)=C(N2CCN(c3ccccc3[N+](=O)[O-])CC2)C(=O)c2ccccc21,8.9µM*[quencher],3.5µM*,40µM*,-9%,10µM*,?
OCCN(Cc1ccccc1)Cc1ccccc1Cl,-2%,-4%,-14%,28µM*,2%,-1%
CC(C)CC1OC(C(C)C)Cc2[nH]c(=S)[nH]c(=O)c21 (stereo not given),·,·,·,·,·,-11%
CNc1c(NS(=O)(=O)c2ccc(C3CCCCC3)cc2)c(=O)oc2ccccc12,·,·,5%,-2%,·,-5%
NS(=O)(=O)c1ccc(CCNC(=O)CCS(=O)(=O)c2ccc(Br)cc2)cc1,·,·,-26%,4%,·,?
O=C1CCCCCN1C(=O)c1cccc(C(=O)N2CCCCCC2=O)c1,7%,4%,3%,-1%,9%,0%
Cc1cn(CC2COC(C)(C)O2)c(=O)[nH]c1=O (stereo not given),2%,-5%,-24%,23%,9%,6µM*
O=C(O)c1csc(N/N=C/c2ccc(Br)cc2)n1,?,?,-23%,3%,0%,?
COc1ccccc1OCCNc1nc2c(c(=O)n(C)c(=O)n2C)n1C,-7%,-7%,?,16%,-9%,19µM*
